The values that follow come from PubChem BioAssay (NCI).

Among the test systems are DU-145 prostate; K-562 leukemia; MALME-3M melanoma; MDA-MB-231 breast; RXF 393 renal; SF-268 CNS; SF-539 CNS; UACC-257 melanoma; M14 melanoma; HCT-15 colon; HT29 colon; SNB-19 CNS; U251 CNS; PC-3 prostate; SK-MEL-5 melanoma; UACC-62 melanoma; LOX IMVI melanoma; SK-MEL-28 melanoma; SNB-75 CNS.
Experiment in all cases: NCI-60 one-dose screen, 48 h (100 = growth as untreated, 0 = no growth, -100 = all killed)
Common to all, as to settings: 10 µM unless noted

Compounds without any hit were thinned out: in the full panel of roughly 83,000, 20% have a hit.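 Results are percent growth after 48 hours of single-concentration exposure. 100 means growth as in untreated cells, lower positive values show inhibition; negative values down to -100 show cell death.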 Unmarked numbers belong to inactive results. Active and inactive are the calls of the source. Rule for the calls: active = growth percent below 10; inactive = the rest.

As to `Nc1n[nH]c2ccc([C@@H]3Nc4c(F)cc5[nH]ncc5c4[C@H]4C5CCC(C5)[C@@H]34)cc12` (some centres not stated), the growth was 3.59% (active) in the assay on DU-145 prostate; 13.9% in the assay on K-562 leukemia; 32.7% in the assay with MALME-3M melanoma; 4.87% (active) with MDA-MB-231 breast; -0.647% (active) in the assay on RXF 393 renal; 36.1% in the assay on SF-268 CNS. The growth is -39% (active) in the assay on SF-539 CNS; 62.1% with UACC-257 melanoma; 9.46% (active) with M14 melanoma; 19.8% in the assay with HCT-15 colon; 11.7% with HT29 colon; 27.9% with SNB-19 CNS. Also, the growth in the assay with U251 CNS was 14.3%; in the assay on PC-3 prostate, 22.8%; in the assay on SK-MEL-5 melanoma it was 4.3% (active); in the assay with UACC-62 melanoma, 38.1%; in the assay on LOX IMVI melanoma, 20.3%; in the assay on SK-MEL-28 melanoma it was 49.2%.

With `COc1ccc(-c2n[nH]nc2-c2cc(OC)c3c(c2)OCO3)cc1`, the growth is -4.79% (active) in the assay on DU-145 prostate; -11% (active) in the assay with K-562 leukemia; 34% with MALME-3M melanoma; -25.9% (active) in the assay with MDA-MB-231 breast; 19.1% in the assay with RXF 393 renal; 16.7% in the assay with SF-268 CNS. The growth was -39.7% (active) with SF-539 CNS; 68% in the assay on UACC-257 melanoma; 6.08% (active) in the assay with HCT-15 colon; -9.19% (active) in the assay on HT29 colon; 25.4% in the assay on SNB-75 CNS; 48.7% in the assay on SNB-19 CNS. The growth was 1.06% (active) in the assay with U251 CNS; -7.05% (active) in the assay with PC-3 prostate; -1.56% (active) in the assay with SK-MEL-5 melanoma; 28% in the assay with UACC-62 melanoma; -4.34% (active) in the assay on LOX IMVI melanoma; 46.3% in the assay on SK-MEL-28 melanoma.

On to `COc1cc(/C=C/C(=O)c2ccc(NC(=O)CSc3nnc(-c4ccc(Cl)cc4)n3-c3ccccc3)cc2)cc(OC)c1OC`, for which the growth with DU-145 prostate is 80%; in the assay on K-562 leukemia, 44.3%; in the assay with MALME-3M melanoma, 101%; with MDA-MB-231 breast, 54.9%; in the assay on RXF 393 renal, 55.5%; in the assay with SF-268 CNS, 77.6%. The growth in the assay with SF-539 CNS was 91.3%; in the assay on UACC-257 melanoma it was 73.6%; with HCT-15 colon, 49.8%; in the assay on HT29 colon it was 74.8%; with SNB-75 CNS, 62.4%; in the assay on SNB-19 CNS, 76.4%. The growth in the assay with U251 CNS was 69.7%; in the assay on PC-3 prostate, 69.7%; with SK-MEL-5 melanoma it was 55.8%; in the assay on UACC-62 melanoma, 68.5%; in the assay with LOX IMVI melanoma it was 73.9%; in the assay on SK-MEL-28 melanoma, 97.1%.

As to `c1ccc(C(CC2=NCCCN2)c2ccccc2)cc1`, the growth was 102% with DU-145 prostate; 107% in the assay on K-562 leukemia; 93.2% in the assay with MALME-3M melanoma; 88.6% in the assay with MDA-MB-231 breast; 113% in the assay on RXF 393 renal; 100% in the assay on SF-268 CNS. The growth was 88% in the assay on SF-539 CNS; 97.7% in the assay with UACC-257 melanoma; 92.5% with M14 melanoma; 114% with HCT-15 colon; 102% in the assay with HT29 colon; 90.8% in the assay with U251 CNS. The growth with PC-3 prostate is 83.9%; in the assay with UACC-62 melanoma, 89.6%; in the assay with LOX IMVI melanoma, 97.8%; with SK-MEL-28 melanoma it was 107%.

Regarding `CCc1oc2ccccc2c1C(=O)c1cc(I)c(O)c(I)c1`, the growth with DU-145 prostate is 77.8%; in the assay with K-562 leukemia, 25%; in the assay on MALME-3M melanoma it was 53%; with MDA-MB-231 breast it was 54.7%; in the assay with RXF 393 renal, 45.3%; in the assay on SF-268 CNS it was 53.1%. For the same molecule, the growth in the assay on SF-539 CNS was 44%; in the assay with UACC-257 melanoma, 70.7%; with M14 melanoma, 16.2%; in the assay with HCT-15 colon it was 33.2%; in the assay with HT29 colon it was 98.5%; in the assay with SNB-75 CNS it was 31.9%. Also, the growth with U251 CNS is 29.1%; in the assay with PC-3 prostate, 74.9%; with SK-MEL-5 melanoma, 32.2%; with UACC-62 melanoma it was 45.6%; with LOX IMVI melanoma, 51.4%; in the assay with SK-MEL-28 melanoma it was 62.4%.

For `C#CC[C@@H]1C[C@]2(C)[C@H]3CC=C4[C@H]5CC(C)(C)CC[C@]5(C(=O)NCCCCN)CC[C@@]4(C)[C@]3(C)CC[C@H]2C(C)(C)[C@H]1OC(C)=O`, the growth is -47.9% (active) in the assay on DU-145 prostate; -30% (active) in the assay on K-562 leukemia; 85% with MALME-3M melanoma; -58.6% (active) in the assay on MDA-MB-231 breast; -43.3% (active) in the assay with RXF 393 renal; 89.4% in the assay on SF-268 CNS. Moreover, the growth in the assay on SF-539 CNS is 86.9%; in the assay on UACC-257 melanoma, 111%; in the assay on M14 melanoma, 2.23% (active); in the assay with HCT-15 colon, 8.51% (active); with HT29 colon, 5.83% (active); in the assay with SNB-75 CNS, -79.9% (active). Further, the growth is -77.9% (active) in the assay on U251 CNS; 27% with PC-3 prostate; 93.9% with SK-MEL-5 melanoma; 106% in the assay on UACC-62 melanoma; -70.2% (active) with LOX IMVI melanoma; 102% in the assay with SK-MEL-28 melanoma.

As to `O=C1C(Cl)=C(N/N=c2/[nH][nH]/c(=N/NC3=C(Cl)C(=O)c4ccccc4C3=O)c3ccccc23)C(=O)c2ccccc21`, the growth in the assay with DU-145 prostate was 108%; in the assay with K-562 leukemia, 9.7% (active); in the assay with MALME-3M melanoma it was 84.8%; in the assay with MDA-MB-231 breast, 42.8%; in the assay with RXF 393 renal, 73.7%; in the assay on SF-268 CNS, 41.7%. Moreover, the growth with SF-539 CNS is 47.3%; in the assay with UACC-257 melanoma, 97.7%; in the assay on M14 melanoma, 92.8%; with HCT-15 colon, 83.9%; in the assay with HT29 colon, 102%; in the assay with SNB-19 CNS, 61.9%. For the same molecule, the growth was 2.88% (active) in the assay on U251 CNS; 55.5% in the assay on PC-3 prostate; 62.6% in the assay with SK-MEL-5 melanoma; 25.7% with UACC-62 melanoma; 69.8% with LOX IMVI melanoma; 104% in the assay with SK-MEL-28 melanoma.

As to `C#CC[C@@H]1C[C@]2(C)[C@H]3CC[C@@H]4[C@H]5C(C(=C)C)CC[C@]5(C(=O)NCCCN5CCN(CCCN)CC5)CC[C@@]4(C)[C@]3(C)CC[C@H]2C(C)(C)[C@H]1OC(C)=O` (some centres not stated), the growth with DU-145 prostate is -92% (active); with K-562 leukemia it was -19.8% (active); in the assay on MALME-3M melanoma, 67.8%; with MDA-MB-231 breast it was -83.3% (active); in the assay on RXF 393 renal it was -87.4% (active); in the assay on SF-268 CNS it was 85.5%. Moreover, the growth with SF-539 CNS is -91.3% (active); with UACC-257 melanoma it was 72.1%; with M14 melanoma, -80.5% (active); in the assay with HCT-15 colon it was -50.4% (active); in the assay on HT29 colon, -68.7% (active); with SNB-75 CNS it was -95.7% (active). The growth in the assay on U251 CNS was -68.2% (active); in the assay on PC-3 prostate, 8.53% (active); in the assay with SK-MEL-5 melanoma, 83.3%; with UACC-62 melanoma, -85.6% (active); in the assay on LOX IMVI melanoma, -85.3% (active); in the assay on SK-MEL-28 melanoma it was -59.5% (active).
